{"source": "paper PMC7819943", "about": "“Rice protein-binding microarrays: a tool to detect cis-acting elements near promoter regions in rice”", "note": "In all, about 68,000 sequences were measured (“fluorescence intensity (a.u.)”: median about 9,100, highest 2% from about 16,000 on). This excerpt belongs to a sample that is enriched for the highest values.", "data": [{"target": "OsWRKY34 (Oryza sativa, UniProt Q0JBA9 1-250)", "sequence (Q0JBA9 entry or part of it)": "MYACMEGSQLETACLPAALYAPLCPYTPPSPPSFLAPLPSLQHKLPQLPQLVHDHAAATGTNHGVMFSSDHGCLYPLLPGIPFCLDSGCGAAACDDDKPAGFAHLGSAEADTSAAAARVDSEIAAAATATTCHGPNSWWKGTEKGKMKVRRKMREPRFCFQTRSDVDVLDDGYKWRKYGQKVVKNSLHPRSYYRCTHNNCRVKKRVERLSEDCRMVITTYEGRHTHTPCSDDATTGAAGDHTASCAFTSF", "test": "protein-binding microarray (RPBM); PBS, 2% BSA, 51.3 ng/ul salmon testes DNA, 50 uM zinc acetate, 200 nM TF, 25 C, 1 h; high values mean tight binding", "details": "protein: recombinant; tags: N-terminal polyhistidine and DsRed monomer fusion (pET32a); label: CyDye5-dUTP incorporated in the synthesized complementary strand; 3' TTTTT single-stranded linker to array surface; dsDNA, one strand shown", "how_it_was_run": "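An Axon 4000B scanner gave the binding signal as per-feature fluorescence intensity in arbitrary units. This followed washing of a custom Agilent array that had been incubated for 1 h at 25 °C with 200 nM protein in PBS, 2% BSA, salmon testes DNA and 50 µM zinc acetate. The proteins were transcription factors fused at the N-terminus to polyhistidine and DsRed, expressed in E. coli BL21-CodonPlus and purified on Ni–NTA.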", "values": [{"sequence": "CATTGATTTTTTTTCTGTTTTCATGATCAATTTTTTTTCTCGGAGTCACCTAGTGCAG", "binding signal": "11100 fluorescence intensity (a.u.)"}, {"sequence": "GCGGTGGAGGCGGTGGCGGTGGTGGCGGTGGTGGAGGATGCGGAGTCACCTAGTGCAG", "binding signal": "21200 fluorescence intensity (a.u.)"}, {"sequence": "TGTGAGGTGGGGTCGGGGTGGAAGTGGGTGAGGAGGGGTGCGGAGTCACCTAGTGCAG", "binding signal": "21700 fluorescence intensity (a.u.)"}, {"sequence": "TAGCTCGTCTACTCCTAGCTCTCTCGTCCAATCCGGCCGGCGGAGTCACCTAGTGCAG", "binding signal": "8680 fluorescence intensity (a.u.)"}, {"sequence": "CCTTAGTCAGCCTCTGCTTCTGCTCCGTGCTCGCCGGCGCCGGAGTCACCTAGTGCAG", "binding signal": "12600 fluorescence intensity (a.u.)"}, {"sequence": "GATTCATCGATCTTTTACGAGTACTATTTTTGTGATTATTCGGAGTCACCTAGTGCAG", "binding signal": "11300 fluorescence intensity (a.u.)"}, {"sequence": "ATCCCCATTTTTTTCCCAAGTGGTACACTGAAATTTTTTTCGGAGTCACCTAGTGCAG", "binding signal": "8100 fluorescence intensity (a.u.)"}, {"sequence": "CACCATCCATGCATATGCATCTTGTAGTTATTGCTTGCTCCGGAGTCACCTAGTGCAG", "binding signal": "9580 fluorescence intensity (a.u.)"}, {"sequence": "TCAAAGGTTGGTTTGATTTGTTGCTATTTGTTGGTTTGATCGGAGTCACCTAGTGCAG", "binding signal": "8630 fluorescence intensity (a.u.)"}, {"sequence": "ACACACCGCGGGTTGGAGGAGGAGGAGGAGGAGGTAGGGGCGGAGTCACCTAGTGCAG", "binding signal": "10500 fluorescence intensity (a.u.)"}, {"sequence": "GGTGTGTGCTGGCTATTTGTCAAAGATTATGTGGGTTTTTCGGAGTCACCTAGTGCAG", "binding signal": "10400 fluorescence intensity (a.u.)"}, {"sequence": "ATTGCCGTTTATATTTGGTCAAATTTAAACGTTTTCTTTTCGGAGTCACCTAGTGCAG", "binding signal": "8020 fluorescence intensity (a.u.)"}, {"sequence": "GCCCGCTGCTCTGCTCTCTCATCTTTTATCTCACTAAAATCGGAGTCACCTAGTGCAG", "binding signal": "8960 fluorescence intensity (a.u.)"}, {"sequence": "TTCTCCACGGCAAACCACCACCGGCGTCACCAGCCCACCACGGAGTCACCTAGTGCAG", "binding signal": "8110 fluorescence intensity (a.u.)"}, {"sequence": "AATGTATAGGTGGTCCCGTGCTTTTGTATTGTGTTTGCGTCGGAGTCACCTAGTGCAG", "binding signal": "10400 fluorescence intensity (a.u.)"}, {"sequence": "CGCTTCCTCGCCGCGCGCGCGCCCGCCATCTCCTCGCCTCCGGAGTCACCTAGTGCAG", "binding signal": "9350 fluorescence intensity (a.u.)"}, {"sequence": "AGCTTGGTTTCTGGGTTGGGTTGGGTTTGGTTGCGTTGCGCGGAGTCACCTAGTGCAG", "binding signal": "22700 fluorescence intensity (a.u.)"}, {"sequence": "CGTCATATTTGCACCGTTTGGGTAGGGTGGGGATGGGGTGCGGAGTCACCTAGTGCAG", "binding signal": "18700 fluorescence intensity (a.u.)"}, {"sequence": "ACAAATTTGTAGCCCGCTGCTCTTCTCTCTCATCTTTTATCGGAGTCACCTAGTGCAG", "binding signal": "9220 fluorescence intensity (a.u.)"}, {"sequence": "AAAAAGTCAACGGCGTCAAACATTTAGGGATGGAGGGAGTCGGAGTCACCTAGTGCAG", "binding signal": "8190 fluorescence intensity (a.u.)"}, {"sequence": "GAACCTAGAAATATTGTCTGTTTTCCTGCCGAACTGAACTCGGAGTCACCTAGTGCAG", "binding signal": "9900 fluorescence intensity (a.u.)"}, {"sequence": "CTGGATCTCCTCTCTCTCTCTCTCTCTCTGTCCTTCTTCTCGGAGTCACCTAGTGCAG", "binding signal": "10800 fluorescence intensity (a.u.)"}, {"sequence": "AAGATATTTTCAATGTATTTTTTTATTGTTGACTTTTAAACGGAGTCACCTAGTGCAG", "binding signal": "9030 fluorescence intensity (a.u.)"}, {"sequence": "TCTGCTTCACTGTATTTTTGTCCAACAATTCCATGACATGCGGAGTCACCTAGTGCAG", "binding signal": "8550 fluorescence intensity (a.u.)"}, {"sequence": "GGGGCGTCCCGGGAGGGGAGGGAGATGGGGAGGGAGCGGACGGAGTCACCTAGTGCAG", "binding signal": "16800 fluorescence intensity (a.u.)"}, {"sequence": "AAACAAACACAGAGCTTCTCTCCTCTGTTCTCCTTCTCTGCGGAGTCACCTAGTGCAG", "binding signal": "8090 fluorescence intensity (a.u.)"}, {"sequence": "CACTCGTTTTCAGATCATTTTCCATGGCGCCATGGCGCCTCGGAGTCACCTAGTGCAG", "binding signal": "8500 fluorescence intensity (a.u.)"}, {"sequence": "GGTTCCAATTCGTCGCCTGATACTCCGATTCGAGTTCTTGCGGAGTCACCTAGTGCAG", "binding signal": "12700 fluorescence intensity (a.u.)"}, {"sequence": "TGTTGTTGCCGGAATGTGTGTGTGTGCGTGTGTGTGTGTGCGGAGTCACCTAGTGCAG", "binding signal": "8720 fluorescence intensity (a.u.)"}, {"sequence": "TTATGAGGGTAAGTTTGTATTTGTCATATTTGGGTTGCTACGGAGTCACCTAGTGCAG", "binding signal": "8110 fluorescence intensity (a.u.)"}, {"sequence": "GGCTGGTTTGGTTTGTGGCTAAAATTGGCCTTACCAATTTCGGAGTCACCTAGTGCAG", "binding signal": "10500 fluorescence intensity (a.u.)"}, {"sequence": "TTTCTCTTTGCACCCTAGCCTCATGTTCTTCTTCTTCCTCCGGAGTCACCTAGTGCAG", "binding signal": "8680 fluorescence intensity (a.u.)"}, {"sequence": "TACTATACCACTTACTACTAAGTATTCTGCGCACAAACAGCGGAGTCACCTAGTGCAG", "binding signal": "10800 fluorescence intensity (a.u.)"}, {"sequence": "CGCACCACCACCACCATTTCCACGCCCCTCTCTCCATTCCCGGAGTCACCTAGTGCAG", "binding signal": "8680 fluorescence intensity (a.u.)"}, {"sequence": "TCTTGCGACGATCGTGTGGGGTGGGTTCGTGTGCTCTCTCCGGAGTCACCTAGTGCAG", "binding signal": "19500 fluorescence intensity (a.u.)"}, {"sequence": "CCTTTCCAAGTCGGTCGGGGTAGCTGGGTTGTCTCGCCGGCGGAGTCACCTAGTGCAG", "binding signal": "12300 fluorescence intensity (a.u.)"}, {"sequence": "GACACTGCCACCTCACTCTCCACTCCACTATATATACCCTCGGAGTCACCTAGTGCAG", "binding signal": "12100 fluorescence intensity (a.u.)"}, {"sequence": "GGGTTTGGGGTTGCGATTGGGATTGGTAGGGAGGCTGATGCGGAGTCACCTAGTGCAG", "binding signal": "8280 fluorescence intensity (a.u.)"}, {"sequence": "CTCCATCCTAAAATGTTTGACGCCGTTGACTTTTTTAAATCGGAGTCACCTAGTGCAG", "binding signal": "24500 fluorescence intensity (a.u.)"}, {"sequence": "CTCCTGCCTGGGTTTGGTTTGGTTTGGCTTTGCTTCTTCCCGGAGTCACCTAGTGCAG", "binding signal": "36800 fluorescence intensity (a.u.)"}, {"sequence": "TGGTCAAGCCCTTTTTGATCTTTTTTTTTCTGTCTCATGCCGGAGTCACCTAGTGCAG", "binding signal": "9610 fluorescence intensity (a.u.)"}, {"sequence": "CCTGATCGCCTCCTCCGCCACCGCCGTGTTCGATTCGTCTCGGAGTCACCTAGTGCAG", "binding signal": "9670 fluorescence intensity (a.u.)"}, {"sequence": "TGTTCTACTTGGCTGTCTCATACTTTTTTTATTTCTCTCTCGGAGTCACCTAGTGCAG", "binding signal": "11200 fluorescence intensity (a.u.)"}, {"sequence": "CTCGATTCTTCTGCAGCTGGGCGGGAGGGGAGGCGTGGCGCGGAGTCACCTAGTGCAG", "binding signal": "18300 fluorescence intensity (a.u.)"}]}]}
